Holding throughout (assay): DAPPL (digital affinity profiling via proximity ligation, sequencing); 10 mM Tris-HCl pH 7.5, 50 mM NaCl, 1 mM DTT, 4% glycerol, room temperature, 30 min; GST-TFs on glutathione beads, 16-mer random dsDNA library, 0.1% formaldehyde crosslink after washing; high values mean tight binding
One assay deals with T1, FLI1 (Homo sapiens, UniProt Q01543 1-452).
T1 sequence: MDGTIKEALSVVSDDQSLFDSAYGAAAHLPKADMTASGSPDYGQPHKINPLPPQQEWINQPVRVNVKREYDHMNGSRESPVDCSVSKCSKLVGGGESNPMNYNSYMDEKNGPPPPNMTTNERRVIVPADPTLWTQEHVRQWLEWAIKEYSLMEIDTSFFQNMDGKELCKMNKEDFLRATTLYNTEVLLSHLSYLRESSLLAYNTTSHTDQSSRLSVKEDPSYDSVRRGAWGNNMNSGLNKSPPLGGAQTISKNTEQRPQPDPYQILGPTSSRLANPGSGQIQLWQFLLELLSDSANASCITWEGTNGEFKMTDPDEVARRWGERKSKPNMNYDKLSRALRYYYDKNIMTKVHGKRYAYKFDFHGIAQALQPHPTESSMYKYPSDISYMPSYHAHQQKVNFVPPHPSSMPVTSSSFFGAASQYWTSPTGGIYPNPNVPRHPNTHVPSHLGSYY
Conditions: protein: recombinant; tags: N-terminal GST; dsDNA, one strand shown. The procedure, abridged:
(§1)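 A tag-only sample was pooled with DNA-barcoded human transcription factors that had been expressed in yeast as GST fusions and captured on glutathione beads. The pools were incubated for 30 min at room temperature with 200 nmole of a random double-stranded 16-mer DNA library in Tris/NaCl/DTT/glycerol buffer, then washed, crosslinked with 0.1% formaldehyde, proximity-ligated (BsaI/T4 ligase, 1 h, 37 °C), PCR-amplified and sequenced on an Illumina NextSeq500. Binding signal is each hexamer's read frequency for a factor divided by its frequency for the tag-only sample.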

A further assay concerns the target T2, ELK1 (Homo sapiens, UniProt P19419 1-428).
T2 sequence: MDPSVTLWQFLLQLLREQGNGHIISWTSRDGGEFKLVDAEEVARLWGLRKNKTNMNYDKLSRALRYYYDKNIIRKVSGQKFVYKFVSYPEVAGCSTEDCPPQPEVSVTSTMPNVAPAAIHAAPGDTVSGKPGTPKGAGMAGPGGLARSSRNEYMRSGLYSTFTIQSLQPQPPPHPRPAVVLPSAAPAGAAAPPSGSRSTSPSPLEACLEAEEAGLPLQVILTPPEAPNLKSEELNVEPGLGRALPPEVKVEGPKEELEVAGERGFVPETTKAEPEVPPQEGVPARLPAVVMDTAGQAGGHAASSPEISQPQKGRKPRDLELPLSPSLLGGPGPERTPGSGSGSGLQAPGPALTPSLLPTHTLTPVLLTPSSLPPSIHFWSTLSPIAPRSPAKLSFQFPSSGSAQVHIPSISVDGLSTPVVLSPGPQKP
Conditions: protein: recombinant; tags: N-terminal GST; dsDNA, one strand shown. The essentials: as §1

The next assay concerns the target T3, GABPA (Homo sapiens, UniProt Q06546 1-454).
T3 sequence: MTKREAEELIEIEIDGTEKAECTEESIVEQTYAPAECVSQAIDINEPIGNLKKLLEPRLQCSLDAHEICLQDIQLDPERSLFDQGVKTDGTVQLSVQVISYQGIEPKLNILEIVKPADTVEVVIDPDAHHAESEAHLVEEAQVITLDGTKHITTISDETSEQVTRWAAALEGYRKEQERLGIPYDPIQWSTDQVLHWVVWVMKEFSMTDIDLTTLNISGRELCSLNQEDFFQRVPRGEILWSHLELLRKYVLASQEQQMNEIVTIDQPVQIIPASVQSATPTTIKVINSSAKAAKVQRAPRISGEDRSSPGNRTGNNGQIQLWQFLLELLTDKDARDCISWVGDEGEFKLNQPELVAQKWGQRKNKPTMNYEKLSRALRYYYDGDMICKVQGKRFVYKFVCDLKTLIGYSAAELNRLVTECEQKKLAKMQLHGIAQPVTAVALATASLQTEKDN
Conditions: protein: recombinant; tags: N-terminal GST; dsDNA, one strand shown. The procedure, abridged:
as §1

For the next assay, the target named is T4, ERG (Homo sapiens, UniProt P11308 1-479).
T4 sequence: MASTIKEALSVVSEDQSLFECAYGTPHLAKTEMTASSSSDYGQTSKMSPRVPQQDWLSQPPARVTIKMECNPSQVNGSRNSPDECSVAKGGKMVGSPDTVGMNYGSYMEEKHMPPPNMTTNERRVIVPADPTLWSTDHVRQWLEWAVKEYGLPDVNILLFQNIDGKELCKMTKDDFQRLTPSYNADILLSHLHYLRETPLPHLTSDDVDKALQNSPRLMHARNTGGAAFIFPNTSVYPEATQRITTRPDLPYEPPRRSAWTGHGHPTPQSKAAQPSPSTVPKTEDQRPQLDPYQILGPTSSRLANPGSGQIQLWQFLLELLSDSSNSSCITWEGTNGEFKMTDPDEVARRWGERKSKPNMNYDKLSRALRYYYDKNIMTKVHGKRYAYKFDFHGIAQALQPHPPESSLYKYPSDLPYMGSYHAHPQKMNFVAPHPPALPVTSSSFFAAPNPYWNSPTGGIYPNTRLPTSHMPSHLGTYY
Conditions: protein: recombinant; tags: N-terminal GST; dsDNA, one strand shown. The essentials:
as §1

The next assay has as its target ELF1 (Homo sapiens, UniProt P32519 1-619). Conditions: protein: recombinant; tags: N-terminal GST; dsDNA, one strand shown. The essentials: as §1
In a further assay the target is T5, EHF (Homo sapiens, UniProt Q9NZC4 1-300).
T5 sequence: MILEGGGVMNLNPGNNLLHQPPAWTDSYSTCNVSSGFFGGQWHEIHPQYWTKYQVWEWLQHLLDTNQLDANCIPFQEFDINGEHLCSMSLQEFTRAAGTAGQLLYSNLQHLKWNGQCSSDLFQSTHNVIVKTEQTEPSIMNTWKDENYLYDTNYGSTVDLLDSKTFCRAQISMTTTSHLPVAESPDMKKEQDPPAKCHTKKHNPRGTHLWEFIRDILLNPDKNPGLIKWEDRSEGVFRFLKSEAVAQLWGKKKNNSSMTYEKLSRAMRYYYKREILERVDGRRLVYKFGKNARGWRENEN
Conditions: protein: recombinant; tags: N-terminal GST; dsDNA, one strand shown. The procedure, abridged: as §1

The next assay has as its target SPI1 (Homo sapiens, UniProt P17947 1-270). Conditions: protein: recombinant; tags: N-terminal GST; dsDNA, one strand shown. The essentials: as §1
A further assay concerns the target SPIB (Homo sapiens, UniProt Q01892 1-262). Conditions: protein: recombinant; tags: N-terminal GST; dsDNA, one strand shown. The procedure, abridged: as §1
Another assay has as its target T6, ELK3 (Homo sapiens, UniProt P41970 1-407).
T6 sequence: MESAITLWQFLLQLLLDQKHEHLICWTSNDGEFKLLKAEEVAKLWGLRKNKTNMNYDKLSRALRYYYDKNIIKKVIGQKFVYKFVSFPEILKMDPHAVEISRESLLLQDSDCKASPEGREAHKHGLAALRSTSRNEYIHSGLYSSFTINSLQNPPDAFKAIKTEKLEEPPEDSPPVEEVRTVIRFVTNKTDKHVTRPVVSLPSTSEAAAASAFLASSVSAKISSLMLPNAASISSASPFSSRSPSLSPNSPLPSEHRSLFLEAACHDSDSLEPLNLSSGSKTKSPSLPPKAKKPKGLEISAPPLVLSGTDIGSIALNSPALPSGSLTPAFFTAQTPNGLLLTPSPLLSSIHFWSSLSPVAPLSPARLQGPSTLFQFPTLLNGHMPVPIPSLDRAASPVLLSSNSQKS
Conditions: protein: recombinant; tags: N-terminal GST; dsDNA, one strand shown. The essentials: as §1

The target in another assay is T7, FEV (Homo sapiens, UniProt Q99581 1-238).
T7 sequence: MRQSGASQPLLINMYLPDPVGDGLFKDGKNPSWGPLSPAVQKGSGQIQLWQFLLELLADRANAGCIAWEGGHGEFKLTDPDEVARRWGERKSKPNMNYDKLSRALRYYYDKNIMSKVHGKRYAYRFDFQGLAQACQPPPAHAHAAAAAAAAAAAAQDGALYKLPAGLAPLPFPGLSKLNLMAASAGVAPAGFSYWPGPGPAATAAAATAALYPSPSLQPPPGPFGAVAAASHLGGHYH
Conditions: protein: recombinant; tags: N-terminal GST; dsDNA, one strand shown. The procedure, abridged:
as §1

The target of the next assay is ETV5 (Homo sapiens, UniProt P41161 1-510). Conditions: protein: recombinant; tags: N-terminal GST; dsDNA, one strand shown. The essentials: as §1
ETV5, sequence (P41161 whole entry): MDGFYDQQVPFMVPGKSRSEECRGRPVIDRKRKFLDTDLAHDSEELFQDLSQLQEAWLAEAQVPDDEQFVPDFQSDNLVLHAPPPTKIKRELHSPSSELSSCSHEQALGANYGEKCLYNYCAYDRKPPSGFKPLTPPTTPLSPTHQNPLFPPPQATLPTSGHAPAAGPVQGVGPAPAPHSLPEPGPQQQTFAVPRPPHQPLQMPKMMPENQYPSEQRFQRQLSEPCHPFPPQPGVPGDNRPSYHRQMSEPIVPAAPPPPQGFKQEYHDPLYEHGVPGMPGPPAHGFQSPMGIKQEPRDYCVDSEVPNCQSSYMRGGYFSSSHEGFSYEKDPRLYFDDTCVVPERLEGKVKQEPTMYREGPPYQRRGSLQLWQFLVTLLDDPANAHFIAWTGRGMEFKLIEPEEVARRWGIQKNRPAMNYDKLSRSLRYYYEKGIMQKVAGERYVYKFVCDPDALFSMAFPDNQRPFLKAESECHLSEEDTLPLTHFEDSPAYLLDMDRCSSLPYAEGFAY
Another assay has as its target HSF1 (Homo sapiens, UniProt Q00613 1-529). Conditions: protein: recombinant; tags: N-terminal GST; chain copies: 3; dsDNA, one strand shown. The essentials:
as §1

The target in the next assay is T8, SPIC (Homo sapiens, UniProt Q8N5J4 1-248).
T8 sequence: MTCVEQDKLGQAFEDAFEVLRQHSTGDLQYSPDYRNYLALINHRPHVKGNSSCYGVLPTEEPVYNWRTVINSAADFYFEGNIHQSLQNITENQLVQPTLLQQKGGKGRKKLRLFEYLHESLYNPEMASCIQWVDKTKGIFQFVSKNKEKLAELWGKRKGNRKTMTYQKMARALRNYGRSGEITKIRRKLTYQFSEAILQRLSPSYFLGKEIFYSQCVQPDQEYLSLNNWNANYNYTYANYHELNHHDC
Conditions: protein: recombinant; tags: N-terminal GST; dsDNA, one strand shown. The essentials: as §1

In another assay the target is ELF4 (Homo sapiens, UniProt Q99607 1-663). Conditions: protein: recombinant; tags: N-terminal GST; dsDNA, one strand shown. The essentials:
as §1

For another assay, the target named is T9, ELK4 (Homo sapiens, UniProt P28324-2 1-405).
T9 sequence: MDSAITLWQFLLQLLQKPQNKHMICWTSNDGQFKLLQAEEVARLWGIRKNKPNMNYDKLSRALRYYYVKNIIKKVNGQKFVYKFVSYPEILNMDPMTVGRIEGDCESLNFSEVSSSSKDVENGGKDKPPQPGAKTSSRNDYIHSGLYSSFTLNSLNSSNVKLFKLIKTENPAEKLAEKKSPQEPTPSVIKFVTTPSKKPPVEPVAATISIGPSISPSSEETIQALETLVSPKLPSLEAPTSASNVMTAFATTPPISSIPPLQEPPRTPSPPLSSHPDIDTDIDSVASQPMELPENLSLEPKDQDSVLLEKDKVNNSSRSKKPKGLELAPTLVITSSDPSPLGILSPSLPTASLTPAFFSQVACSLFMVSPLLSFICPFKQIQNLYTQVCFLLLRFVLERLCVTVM
Conditions: protein: recombinant; tags: N-terminal GST; dsDNA, one strand shown. The procedure, abridged: as §1

The target of the next assay is T10, ETV2 (Homo sapiens, UniProt O00321 1-342).
T10 sequence: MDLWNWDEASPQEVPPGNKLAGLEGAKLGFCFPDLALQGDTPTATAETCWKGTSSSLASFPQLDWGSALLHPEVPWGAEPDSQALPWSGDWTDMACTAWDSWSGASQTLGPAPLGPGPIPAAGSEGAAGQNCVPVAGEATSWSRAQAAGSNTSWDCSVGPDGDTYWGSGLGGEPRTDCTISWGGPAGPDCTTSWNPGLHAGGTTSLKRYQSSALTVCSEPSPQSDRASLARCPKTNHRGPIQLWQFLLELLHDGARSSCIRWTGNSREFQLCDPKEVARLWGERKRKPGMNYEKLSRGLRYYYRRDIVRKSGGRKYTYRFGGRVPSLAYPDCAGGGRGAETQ
Conditions: protein: recombinant; tags: N-terminal GST; dsDNA, one strand shown. The procedure, abridged:
as §1

The next assay deals with T11, ELF3 (Homo sapiens, UniProt P78545 1-371).
T11 sequence: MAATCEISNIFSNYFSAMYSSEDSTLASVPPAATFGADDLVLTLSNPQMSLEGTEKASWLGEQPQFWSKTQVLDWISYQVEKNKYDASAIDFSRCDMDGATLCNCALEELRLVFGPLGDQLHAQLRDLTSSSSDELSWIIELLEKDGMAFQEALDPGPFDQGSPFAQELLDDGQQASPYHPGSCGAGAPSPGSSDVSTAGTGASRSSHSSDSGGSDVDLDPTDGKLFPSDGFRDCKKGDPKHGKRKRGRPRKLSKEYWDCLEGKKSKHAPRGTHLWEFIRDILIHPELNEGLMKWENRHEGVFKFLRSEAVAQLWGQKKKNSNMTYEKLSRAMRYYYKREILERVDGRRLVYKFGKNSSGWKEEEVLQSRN
Conditions: protein: recombinant; tags: N-terminal GST; dsDNA, one strand shown. The essentials:
as §1

The target of a further assay is CRX (Homo sapiens, UniProt O43186 1-299). Conditions: protein: recombinant; tags: N-terminal GST; dsDNA, one strand shown. The essentials:
as §1

In a further assay the target is ETV1 (Homo sapiens, UniProt P50549 1-477). Conditions: protein: recombinant; tags: N-terminal GST; dsDNA, one strand shown. The essentials: as §1
ETV1, sequence (P50549 whole entry): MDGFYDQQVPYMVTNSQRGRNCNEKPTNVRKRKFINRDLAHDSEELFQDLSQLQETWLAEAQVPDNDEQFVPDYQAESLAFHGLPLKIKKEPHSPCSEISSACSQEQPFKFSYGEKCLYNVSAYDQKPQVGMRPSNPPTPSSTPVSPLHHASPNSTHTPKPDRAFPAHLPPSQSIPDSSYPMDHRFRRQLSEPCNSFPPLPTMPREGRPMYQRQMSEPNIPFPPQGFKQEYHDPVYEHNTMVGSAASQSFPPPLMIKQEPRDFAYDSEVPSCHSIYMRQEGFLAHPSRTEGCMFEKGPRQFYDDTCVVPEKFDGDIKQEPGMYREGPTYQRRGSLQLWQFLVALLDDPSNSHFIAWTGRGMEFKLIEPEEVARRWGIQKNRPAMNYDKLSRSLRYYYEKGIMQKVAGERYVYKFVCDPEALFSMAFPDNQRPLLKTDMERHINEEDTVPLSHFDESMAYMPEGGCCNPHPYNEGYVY

ELF4, sequence (Q99607 whole entry): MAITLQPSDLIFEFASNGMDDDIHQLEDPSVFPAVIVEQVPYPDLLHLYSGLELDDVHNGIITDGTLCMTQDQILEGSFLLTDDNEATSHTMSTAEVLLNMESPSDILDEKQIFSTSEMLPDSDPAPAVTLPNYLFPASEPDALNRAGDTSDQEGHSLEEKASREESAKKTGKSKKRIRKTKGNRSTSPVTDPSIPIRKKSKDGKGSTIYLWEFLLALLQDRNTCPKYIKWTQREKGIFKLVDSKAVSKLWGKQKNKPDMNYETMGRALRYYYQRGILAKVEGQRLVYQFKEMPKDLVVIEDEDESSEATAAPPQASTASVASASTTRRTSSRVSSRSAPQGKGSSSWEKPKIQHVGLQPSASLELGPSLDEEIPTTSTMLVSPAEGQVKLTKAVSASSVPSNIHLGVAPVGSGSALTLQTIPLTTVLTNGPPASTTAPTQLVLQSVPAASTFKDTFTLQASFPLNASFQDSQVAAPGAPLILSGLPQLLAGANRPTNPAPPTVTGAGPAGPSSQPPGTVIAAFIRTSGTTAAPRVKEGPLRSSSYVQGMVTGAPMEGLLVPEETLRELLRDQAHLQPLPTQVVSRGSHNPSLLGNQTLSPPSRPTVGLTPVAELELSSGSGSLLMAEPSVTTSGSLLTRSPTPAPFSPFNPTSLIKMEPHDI
HSF1, sequence (Q00613 whole entry): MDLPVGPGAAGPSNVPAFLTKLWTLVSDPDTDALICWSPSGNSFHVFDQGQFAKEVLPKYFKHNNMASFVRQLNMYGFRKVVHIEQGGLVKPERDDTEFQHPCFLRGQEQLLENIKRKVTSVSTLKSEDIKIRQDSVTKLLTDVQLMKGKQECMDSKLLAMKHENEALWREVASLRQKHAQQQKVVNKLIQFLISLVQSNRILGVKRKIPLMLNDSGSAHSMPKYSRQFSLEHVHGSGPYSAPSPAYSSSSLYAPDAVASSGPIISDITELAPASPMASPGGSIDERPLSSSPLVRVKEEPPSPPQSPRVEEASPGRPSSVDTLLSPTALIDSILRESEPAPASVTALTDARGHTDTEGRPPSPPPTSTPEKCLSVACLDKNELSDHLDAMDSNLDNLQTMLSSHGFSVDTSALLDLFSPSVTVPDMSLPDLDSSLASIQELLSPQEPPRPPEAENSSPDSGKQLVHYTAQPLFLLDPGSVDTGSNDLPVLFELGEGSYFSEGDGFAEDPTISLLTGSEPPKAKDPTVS
ELF1, sequence (P32519 whole entry): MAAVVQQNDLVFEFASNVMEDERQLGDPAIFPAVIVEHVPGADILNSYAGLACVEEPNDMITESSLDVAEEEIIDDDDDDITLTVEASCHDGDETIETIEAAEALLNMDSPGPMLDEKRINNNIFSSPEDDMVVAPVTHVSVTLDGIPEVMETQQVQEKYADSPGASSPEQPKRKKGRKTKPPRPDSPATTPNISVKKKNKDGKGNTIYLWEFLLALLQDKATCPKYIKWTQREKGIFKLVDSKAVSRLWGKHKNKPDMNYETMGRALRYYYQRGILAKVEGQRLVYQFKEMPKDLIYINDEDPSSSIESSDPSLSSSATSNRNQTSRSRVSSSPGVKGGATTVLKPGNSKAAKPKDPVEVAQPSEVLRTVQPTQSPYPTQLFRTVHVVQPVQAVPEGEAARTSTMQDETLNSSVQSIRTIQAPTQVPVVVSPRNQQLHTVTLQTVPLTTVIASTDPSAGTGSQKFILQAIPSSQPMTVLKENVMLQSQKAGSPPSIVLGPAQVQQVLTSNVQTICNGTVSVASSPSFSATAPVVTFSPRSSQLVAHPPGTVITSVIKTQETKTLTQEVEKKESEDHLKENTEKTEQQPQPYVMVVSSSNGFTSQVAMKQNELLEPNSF
CRX, sequence (O43186 whole entry): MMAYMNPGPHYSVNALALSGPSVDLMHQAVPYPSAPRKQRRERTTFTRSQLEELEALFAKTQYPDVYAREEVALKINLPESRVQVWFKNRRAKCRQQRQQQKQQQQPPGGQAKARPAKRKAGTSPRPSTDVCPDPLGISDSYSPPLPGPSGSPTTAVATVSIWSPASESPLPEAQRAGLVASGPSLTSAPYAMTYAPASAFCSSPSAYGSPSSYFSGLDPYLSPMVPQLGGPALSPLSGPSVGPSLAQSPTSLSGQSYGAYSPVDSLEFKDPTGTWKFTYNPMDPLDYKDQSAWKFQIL
SPIB, sequence (Q01892 whole entry): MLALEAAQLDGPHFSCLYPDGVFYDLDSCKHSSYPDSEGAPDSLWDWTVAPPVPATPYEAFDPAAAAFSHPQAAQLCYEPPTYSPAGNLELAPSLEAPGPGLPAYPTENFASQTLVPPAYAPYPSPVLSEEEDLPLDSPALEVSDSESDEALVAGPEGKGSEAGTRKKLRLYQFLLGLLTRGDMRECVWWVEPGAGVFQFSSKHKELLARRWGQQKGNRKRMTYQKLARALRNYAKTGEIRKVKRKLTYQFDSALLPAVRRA

Regarding CACTTG, the binding signal is 1.36 fold enrichment (6-mer frequency, TF over GST control) in the assay with FLI1; 1.48 fold enrichment (6-mer frequency, TF over GST control) with ELK1; 1.32 fold enrichment (6-mer frequency, TF over GST control) in the assay with GABPA; 1.37 fold enrichment (6-mer frequency, TF over GST control) with ERG; 1.33 fold enrichment (6-mer frequency, TF over GST control) in the assay with ELF1; 1.36 fold enrichment (6-mer frequency, TF over GST control) with EHF. Also, the binding signal was 1.39 fold enrichment (6-mer frequency, TF over GST control) in the assay with SPI1; 1.3 fold enrichment (6-mer frequency, TF over GST control) in the assay with SPIB; 1.26 fold enrichment (6-mer frequency, TF over GST control) with ELK3; 1.33 fold enrichment (6-mer frequency, TF over GST control) with FEV; 1.41 fold enrichment (6-mer frequency, TF over GST control) in the assay with ETV5; 1.12 fold enrichment (6-mer frequency, TF over GST control) with HSF1. For the same sequence, the binding signal was 1.12 fold enrichment (6-mer frequency, TF over GST control) with SPIC; 1.45 fold enrichment (6-mer frequency, TF over GST control) with ELF4; 1.43 fold enrichment (6-mer frequency, TF over GST control) with ELK4; 1.36 fold enrichment (6-mer frequency, TF over GST control) with ETV2; 1.41 fold enrichment (6-mer frequency, TF over GST control) in the assay with ELF3; 1.1 fold enrichment (6-mer frequency, TF over GST control) in the assay with CRX. Further, in the assay with ETV1, the binding signal is 1.36 fold enrichment (6-mer frequency, TF over GST control).

For the origin of these results see publication PMC7862700, “An all-to-all approach to the identification of sequence-specific readers for epigenetic DNA modifications on cytosine”.
